Source: the supplement of paper PMC12350171
Where a name gives a salt, the structure may show the parent alone. Unmarked numbers belong to inactive results.

Tests used:
Details in all cases: 20 µM
[1] = test system: Haemophilus parainfluenzae; test: growth AUC normalised to DMSO control (fraction of control); higher = less growth inhibition, active = hit call of the paper
Outline: (§1)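 Pathogens were passaged twice under anaerobic conditions, then inoculated into pre-reduced mGAM plates at a starting OD578 of 0.01, with compound at 20 μM and 1% DMSO, and sealed with breathable membranes. For Haemophilus parainfluenzae, the medium was supplemented with hemin and NAD. OD578 was read every hour for 24 h in three biological replicates. Growth-curve AUC was calculated by the trapezoidal rule up to the exponential-to-stationary transition and normalised to DMSO controls on the same plate.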

[2] = test system: Salmonella enterica typhimurium; test: as above
Outline: as §1

[3] = test system: Shigella flexneri; test: as above
Outline: as §1

[4] = test system: Vibrio cholerae; test: as above
Outline: as §1

[5] = test system: Yersinia pseudotuberculosis; test: as above
Outline: as §1

[6] = test system: P. vulgatus RND KO; test: growth AUC normalised to DMSO control (median) (fraction of control); higher = less growth inhibition, active = hit call of the paper
Outline: (§2)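 Area under the growth curve, calculated by the trapezoidal rule up to entry into stationary phase, was normalised to vehicle wells on the same plate. Strains had been passaged twice overnight without oxygen and then grown in mGAM in 96-well plates from OD578 0.01, each with an approved-drug library compound at 20 μM in 1% DMSO. OD578 was read hourly over 24 h in an anaerobic incubator, and the median of three biological replicates is given.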

[7] = test system: P. vulgatus WT; test: as above
Outline: as §2

[8] = test system: S. enterica typhimurium WT; test: as above
Outline: as §2

[9] = test system: S. enterica typhimurium tolC KO; test: as above
Outline: as §2
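Wherever growth AUC normalised to DMSO control (median) is given: active when median AUC fell below 0.1.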

Row | SMILES | growth AUC normalised to DMSO control [1] | growth AUC normalised to DMSO control [2] | growth AUC normalised to DMSO control [3] | growth AUC normalised to DMSO control [4] | growth AUC normalised to DMSO control [5] | growth AUC normalised to DMSO control [6] | growth AUC normalised to DMSO control [7] | growth AUC normalised to DMSO control [8] | growth AUC normalised to DMSO control [9]
1 | CCOC(=O)c1cncn1[C@H](C)c1ccccc1 [Etomidate] | 1.02 | 1.01 | 1 | 1.03 | 0.984 | 1.07 | 1.1 | 1 | 0.978
2 | CCCN1C[C@H](CSC)C[C@@H]2c3cccc4[nH]cc(c34)C[C@H]21 [Pergolide mesylate] | 1 | 0.998 | 0.959 | 0.956 | 1.01 | 0.986 | 0.956 | 0.995 | 0.974
3 | C[C@]12CCC(=O)C=C1C=C[C@@H]1[C@@H]2CC[C@@]2(C)[C@H]1CC[C@@]2(O)CCC(=O)O [Canrenoic acid potassium salt] | 0.979 | 0.993 | 0.97 | 1.02 | 0.983 | 1.01 | 0.996 | 1.01 | 1
4 | CC(C)(N)Cc1ccccc1 [Phentermine hydrochloride] | 1.02 | 1.02 | 1.03 | 1.04 | 1.01 | 0.0617 (active) | 0.458 | 0.992 | 0.996
5 | CCC1(c2cccc(O)c2)CCCCN(C)C1 (stereo not drawn) [Meptazinol hydrochloride] | 0.961 | 0.983 | 0.948 | 0.974 | 0.994 | 0.993 | 0.982 | 0.998 | 1
6 | COc1ccc(CN2CCNCC2)c(OC)c1OC [Trimetazidine dihydrochloride] | 1.02 | 0.989 | 1.03 | 1.02 | 1.01 | 1.01 | 1.01 | 0.997 | 0.994
7 | CN1[C@@H]2CC[C@H]1C[C@@H](OC1c3ccccc3CCc3ccccc31)C2 [Deptropine citrate] | 0.95 | 0.993 | 0.971 | 0.926 | 0.965 | 0.941 | 0.945 | 0.994 | 0.942
